Experimental data taken from PubChem BioAssay (EPA / NIEHS).
Where “and” joins values, the source holds several entries; their conditions need not be identical. Equal values may be shown once. A structure can be active in one record and inactive in another. Calls of active or inactive are those of the source. The calls were made as follows: active = hit-call score of the fitted dose curve at least 0.9, where 1 is the maximum; inactive = score below 0.9.

Read-out: Human Leukocyte Antigen - DR isotype (HLADR), HLA-DRA (gene 3122)
Assay: BSK_BE3C_HLADR: BioMAP Diversity Plus: BE3C Assay for Human Leukocyte Antigen - DR isotype (HLADR) Biomarker Activity (AID 2283032)
Conditions: primary human bronchial epithelial cells; actives raise or lower the signal
Protocol: BSK_BE3C is a cell-based, multiplexed-readout assay that uses bronchial epithelial cell, a human lung primary cell, with measurements taken at 24 hours after chemical dosing in a 96-well plate.BSK_BE3C_HLADR is an assay component measured in the BSK_BE3C assay. It measures HLA-DR antibody related to regulation of gene expression using ELISA technology.Data from the assay component BSK_BE3C_HLADR was analyzed into 1 assay endpoint. This assay endpoint, BSK_BE3C_HLADR, was analyzed with bidirectional fitting relative to DMSO as the negative control and baseline of activity. Using a type of binding reporter, gain or loss-of-signal activity can be used to understand changes in the signaling as they relate to the gene HLA-DRA. Furthermore, this assay endpoint can be referred to as a primary readout, because this assay has produced multiple assay endpoints where this one serves a signaling function. To generalize the intended target to other relatable targets, this assay endpoint is annotated to the cell adhesion molecules intended target family, where the subfamily is MHC Class II.
The levels of cell surface (or secreted, indicated by the prefix "s") biomarker endpoints were measured by ELISA. Overt cytotoxicity to cells in confluent adherent cultures (all systems other than the BT system) was assessed by measuring total protein levels using sulforhodamine B (SRB) staining in parallel cultures at the time of biomarker measurements, indicated as SRB endpoints. For proliferation assays for adherent cell types, individual cell types are cultured at sub-confluence and relative cell numbers quantified by SRB staining at time points optimized for each system (48 h: 3C and CASM3C systems; 72 h: BT and HDF3CGF systems; 96 h: SAg system). SRB was performed by staining cells with 0.1% SRB after fixation with 10% TCA and reading wells at 560 nm.Viability and proliferation of PBMC (T cells) was quantified by Alamar Blue reduction for the SAg and BT systems. For PBMC viability (referred to as PBMC Cytotoxicity within the assay endpoint names), cells were plated (75,000/well in a 96-well plate) and then chemical samples added for 1 h before addition of activators, SEB and TSST-1 (20 ng/mL final concentration each). Cells were incubated for 90 h. Then, Alamar Blue (20 uL/well) (Invitrogen, Cat DAL1100) was added for 6 h, and the plates were read with a fluorescence microplate reader at 546/580 nm (excitation/emission). For PBMC proliferation, cells were plated and activated as above but incubated for only 16 h prior to addition of Alamar Blue. Plates were read after 6 h.

Row | Structure (SMILES) | outcome | AC50
1 | CCO[Si](C)(OCC)OCC | inactive | 
2 | O=C1CCCN1CCO | inactive | 
3 | N#[N+]c1ccc2c(S(=O)(=O)[O-])cccc2c1O | inactive | 
4 | CC1OC1C1CCC2(C)OC2C1 (configuration not stated) | inactive | 
5 | C#CC1(O)CC[C@H]2[C@@H]3CCC4=CCCC[C@@H]4[C@H]3CC[C@@]21C (some centres not stated) |  | 33.3 µM (active)
6 | CO[Si](OC)(OC)c1ccccc1 | inactive | 
7 | C=CC=CC=CCCCCC |  | 5 µM (active)
8 | CCCCC(CC)COC(=O)c1ccccc1O (configuration not stated) | inactive | 
9 | c1ccc(-c2ccccn2)nc1 | inactive | 
10 | O=C(Cl)c1cc(C(=O)Cl)cc(C(=O)Cl)c1 |  | 28.8 µM (active)
11 | COCc1c(C(C)C)nc(C(C)C)c(/C=C/[C@@H](O)C[C@@H](O)CC(=O)O)c1-c1ccc(F)cc1 | inactive | 
12 | CCCCNc1ccc(NCCCC)c2c1C(=O)c1ccccc1C2=O |  | 5 µM (active)
13 | COc1ccc2nc(N)sc2c1 | inactive | 
14 | c1ccc2c(c1)ccc1cc3c(ccc4ccccc43)cc12 | inactive | 
15 | CCCCC/C=C\C/C=C\CCCCCCCC(=O)OC |  | 18.8 µM (active)
16 | C/C=C\C/C=C/CCCCCCCCOC(C)=O |  | 25.7 µM (active)
17 | CCCCCCCCc1ccc(Nc2ccc(CCCCCCCC)cc2)cc1 | inactive | 
18 | O=c1c2ccccc2oc2ccccc12 | inactive | 

Row | Structure (SMILES) | outcome | AC50
19 | CC(C)C(=O)C(C)C | inactive | 
20 | CN1C(=O)N(C)C(O)C1O (configuration not stated) | inactive | 
21 | CCO[Si](CCCN=C=O)(OCC)OCC | inactive | 
22 | C=CCOCC(O)CCl (configuration not stated) | inactive | 
23 | C=C[Si](OC(C)=O)(OC(C)=O)OC(C)=O | inactive | 
24 | O=C(c1ccc(O)cc1)c1ccc(O)cc1O | inactive | 20 µM (active)
25 | CCCCCCCCCCCCCCCC[N+](C)(C)CC |  | 2.28 µM (active)
26 | C=CC(=O)OCC(Br)CBr (configuration not stated) |  | 14.4 µM (active)
27 | CCOc1nc(F)cc2nc(S(=O)(=O)Nc3c(Cl)cccc3C(=O)OC)nn12 | inactive | 
28 | S=C(NC1CCCCC1)NC1CCCCC1 | inactive | 
29 | C=CCOc1c(Br)cc(Br)cc1Br |  | 29 µM (active)
30 | CCOC(=O)c1ccccc1C(=C1C=C(Br)C(=O)C(Br)=C1)c1cc(Br)c(O)c(Br)c1 |  | 4.71 µM (active) and 4.54 µM (active)
31 | O=Nc1ccc(O)cc1 | inactive | 
32 | CCCCC(CC)COCC1CO1 (configuration not stated) | inactive | 
33 | Nc1ccc(N)c(Cl)c1 | inactive | 
34 | O=C(Nc1ccccc1SSc1ccccc1NC(=O)c1ccccc1)c1ccccc1 | inactive | 
35 | CC(C)(c1cc(Br)c(OCCO)c(Br)c1)c1cc(Br)c(OCCO)c(Br)c1 | inactive | 
36 | c1ccc2c(c1)ccc1ncccc12 | inactive | 
